The test system of experiment [1] is Plasmodium falciparum Sir2 (PF13_0152, Sir2A). Nature of the experiment: Plasmodium falciparum Sir2A binding compounds – biochemical, small-molecule microarray, 635 nm fluorescence, primary screen (AID 1098).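 Note: score merges spot fluorescence intensity with its signal-to-noise ratio.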 The settings on record: fluorescence 635 nm, higher = more signal.
Experiment [2] can be described thus: probe aDKK1 binding to arrayed compounds – biochemical, biotinylated probe, 635/667 nm fluorescence, primary screen (AID 1099).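 Note: score merges 667nm spot fluorescence with signal to noise across triplicate slides.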 The settings on record: small-molecule microarray, higher = more signal.
The nature of experiment [3]: probe aCHRDL2 binding to arrayed compounds – biochemical, biotinylated probe, 635/667 nm fluorescence, primary screen (AID 1100). The note with it: small-molecule microarray, higher = more signal.
A short description of experiment [4]: change in splice reporter luminescence, either direction, cell-based, HEK293, spliceosome inhibition project, primary screen (AID 1101).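 Note: HEK293 cells carrying a splicing-competent luciferase reporter gene; test concentration not given here.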 The note with it: HEK293 splicing luciferase reporter, 24 h, higher = more signal, called active from +8 up or from −8 down.
Experiment [5] has as its target Fibroblast growth factor 10 (Homo sapiens) (UniProt O15520). Nature of the experiment: compounds binding fibroblast growth factor 10 – biochemical, small-molecule microarray, 635 nm fluorescence, primary screen (AID 1102). The note with it: FGF10 binding, fluorescence 635 nm, higher = more signal.
In experiment [6] the test system is glycogen synthase kinase-3 (GSK3A per assay name; protocol says GSK3B). Nature of the experiment: compounds binding glycogen synthase kinase-3 – biochemical, small-molecule microarray, 635 nm fluorescence, GSK3A, primary screen (AID 1103). Note: the record names both GSK3A and GSK3B. The settings on record: fluorescence 635 nm, higher = more signal.
Experiment [7] deals with Epidermal growth factor receptor (Homo sapiens) (UniProt P00533). Description: compounds binding epidermal growth factor receptor – biochemical, small-molecule microarray, 635 nm fluorescence, primary screen (AID 1104).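 Note: score merges 667 nm emission intensity with spot signal to noise over triplicate slides.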 The settings on record: EGFR binding, higher = more signal.
The target of experiment [8] is Follistatin-related protein 3 (Homo sapiens) (UniProt O95633). Nature of the experiment: compounds binding follistatin-related protein 3 – biochemical, small-molecule microarray, 635 nm fluorescence, primary screen (AID 1105).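 Note: score merges emission near 667 nm and signal to noise per printed spot across three slides.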 The settings on record: FSTL3 binding, higher = more signal.
In experiment [9] the target is Dickkopf-related protein 1 (Homo sapiens) (UniProt O94907). Description: small molecules binding DKK1 protein – biochemical, small-molecule microarray, 635 nm fluorescence scan, primary screen (AID 1106).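 Note: score merges emission near 667 nm with signal to noise over three replicate slides.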 The note with it: higher = more signal.
In experiment [10] the test system is Inhibin beta A chain (activin A). Description: small molecules binding activin A – biochemical, small-molecule microarray, 635 nm fluorescence scan, primary screen (AID 1107).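 Note: mouse activin A protein probed at 4.33 µg/mL on printed slides; score merges bound-protein fluorescence near 667 nm with spot signal-to-noise.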 The note with it: INHBA, higher = more signal.
In experiment [11] the test system is Human papillomavirus type 1a protein E7 (residues 44-93). Nature of the experiment: small molecules binding HPV E7 44-93 – biochemical, small-molecule microarray, residues 44-93, 635 nm fluorescence, primary screen (AID 1108).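 Note: E7 fragment applied at 1 µg/mL in TBST for 1 h at 4 C; score combines spot fluorescence with its signal to noise ratio.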 The settings on record: fluorescence 635 nm, higher = more signal.
Experiment [12] can be described thus: hepatitis C replication reporter changes, two-sided – Huh7 cells, luciferase reporter, HCV replication inhibitor project, primary screen (AID 1109).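 Note: huh7 hepatoma cells harbouring a luciferase neomycin HCV replicon reporter; luciferase luminescence as measure of HCV replicon replication; test concentration not given here.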 The note with it: Huh7 HCV replicon luciferase reporter, 48 h; higher = more signal. For orientation: In a reporter assay the amount or activity of a reporter protein is the signal.
For experiment [13], the target named is Left-right determination factor 2 (Homo sapiens) (UniProt O00292). Nature of the experiment: small molecules binding LEFTY2 protein – biochemical, small-molecule microarray, 635 nm fluorescence scan, primary screen (AID 1110). The settings on record: higher = more signal.
Experiment [14] addresses Calmodulin-1 (Homo sapiens) (UniProt P0DP23). Description: small molecules binding calmodulin-1 with EGTA – biochemical, small-molecule microarray, Cy5-labelled CALM1, profiling panel (AID 1111).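 Note: labelled calmodulin applied in Tris saline Tween buffer holding calcium plus EGTA and DTT.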 The settings on record: Cy5-CALM1 binding fluorescence, higher = more signal.
For experiment [15] the target is unchanged. Nature of the experiment: small molecules binding Ca-loaded calmodulin-1 – biochemical, small-molecule microarray, Cy5-labelled CALM1, plus calcium, artefact control for SMM control-protein annotation, profiling panel (AID 1112).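 Note: score merges spot fluorescence with signal to noise from triplicate slides.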 The note with it: Cy5-CALM1 binding fluorescence, higher = more signal.
Experiment [16] is described as follows: probe aWnt5a binding to arrayed compounds – biochemical, biotinylated probe, 635/667 nm fluorescence, primary screen (AID 1113).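 Note: score merges 667 nm fluorescence intensity with signal-to-noise per printed feature.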 The note with it: small-molecule microarray, higher = more signal.
The nature of experiment [17]: probe aShh binding to arrayed compounds – biochemical, biotinylated probe, 635/667 nm fluorescence, primary screen (AID 1114).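 Note: probe is biotin-labelled aShh protein from a stem cell growth factor screen; measures binding of labelled protein to compounds printed on the slide; score merges feature fluorescence at 667 nm with signal-to-noise.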 The settings on record: small-molecule microarray, higher = more signal.
A short description of experiment [18]: probe aNog binding to arrayed compounds – biochemical, biotinylated probe, 635/667 nm fluorescence, primary screen (AID 1115).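 Note: probe is biotinylated aNog protein used at 0.15 µg/mL for 1 h at 4 C; z-score combines 667 nm fluorescence of each spot with its signal to noise.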 The settings on record: small-molecule microarray, higher = more signal.
Experiment [19] has as its target Torsin-1A-interacting protein 1 (Homo sapiens) (UniProt Q5JTV8). Description: compound microarray binding of lysate hLAP1 – cell lysate, small-molecule microarray, COS7 lysate, 635/667 nm fluorescence, primary screen (AID 1116). The settings on record: 635 nm fluorescence, higher = more signal.
Experiment [20] has as its target Alpha-bungarotoxin (Bungarus multicinctus) (UniProt P60615). Description: compounds binding labelled alpha-BTX control protein – biochemical, small-molecule microarray, Alexa647 label, 635/667 nm fluorescence, artefact control for SMM control protein annotation, profiling panel (AID 1117). The note with it: alpha-BTX-A647 binding fluorescence, higher = more signal.

Calls of active or inactive are those of the source.

Chain of Epidermal growth factor receptor (Homo sapiens) (P00533 whole entry, looked up): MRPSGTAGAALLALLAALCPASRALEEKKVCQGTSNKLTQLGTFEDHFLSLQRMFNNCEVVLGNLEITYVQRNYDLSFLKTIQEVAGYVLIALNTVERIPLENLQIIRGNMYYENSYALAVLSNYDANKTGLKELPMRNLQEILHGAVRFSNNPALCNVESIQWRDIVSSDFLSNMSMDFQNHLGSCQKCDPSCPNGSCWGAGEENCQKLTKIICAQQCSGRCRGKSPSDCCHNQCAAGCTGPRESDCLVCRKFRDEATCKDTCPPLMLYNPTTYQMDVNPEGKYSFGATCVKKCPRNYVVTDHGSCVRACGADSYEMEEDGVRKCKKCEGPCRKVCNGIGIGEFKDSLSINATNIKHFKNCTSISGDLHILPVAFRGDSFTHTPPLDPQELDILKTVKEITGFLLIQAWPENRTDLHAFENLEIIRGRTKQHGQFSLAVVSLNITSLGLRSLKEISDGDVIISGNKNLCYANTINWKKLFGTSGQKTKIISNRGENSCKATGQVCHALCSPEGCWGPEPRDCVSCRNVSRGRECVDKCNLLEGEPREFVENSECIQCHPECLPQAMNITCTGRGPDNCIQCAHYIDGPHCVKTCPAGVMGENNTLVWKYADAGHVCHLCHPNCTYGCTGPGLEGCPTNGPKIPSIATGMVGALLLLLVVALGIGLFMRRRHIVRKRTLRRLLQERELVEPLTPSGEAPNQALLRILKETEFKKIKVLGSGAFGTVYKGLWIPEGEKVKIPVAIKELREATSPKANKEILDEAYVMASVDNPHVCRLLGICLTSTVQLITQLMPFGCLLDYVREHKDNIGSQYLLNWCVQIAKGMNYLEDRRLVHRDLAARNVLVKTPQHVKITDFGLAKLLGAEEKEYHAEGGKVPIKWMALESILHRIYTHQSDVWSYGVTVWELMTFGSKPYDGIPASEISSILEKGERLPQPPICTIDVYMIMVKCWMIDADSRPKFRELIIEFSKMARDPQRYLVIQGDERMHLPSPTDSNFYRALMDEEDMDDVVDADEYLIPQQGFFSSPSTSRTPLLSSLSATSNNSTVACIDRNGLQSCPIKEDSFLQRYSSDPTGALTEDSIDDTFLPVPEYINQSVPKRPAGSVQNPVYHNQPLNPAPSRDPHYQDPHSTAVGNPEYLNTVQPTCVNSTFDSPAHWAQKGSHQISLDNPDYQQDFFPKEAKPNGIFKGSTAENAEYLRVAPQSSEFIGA
Chain of Fibroblast growth factor 10 (Homo sapiens) (O15520 whole entry, looked up): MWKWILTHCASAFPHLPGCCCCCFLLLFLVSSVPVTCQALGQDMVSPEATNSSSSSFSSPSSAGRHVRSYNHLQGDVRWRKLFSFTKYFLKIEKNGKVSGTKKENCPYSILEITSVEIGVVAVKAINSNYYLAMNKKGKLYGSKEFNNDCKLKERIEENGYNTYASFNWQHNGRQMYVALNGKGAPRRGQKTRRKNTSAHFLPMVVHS
Chain of Alpha-bungarotoxin (Bungarus multicinctus) (P60615 whole entry, looked up): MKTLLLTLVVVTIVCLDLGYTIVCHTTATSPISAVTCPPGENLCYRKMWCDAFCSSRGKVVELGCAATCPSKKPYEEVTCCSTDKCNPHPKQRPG
Chain of Torsin-1A-interacting protein 1 (Homo sapiens) (Q5JTV8 whole entry, looked up): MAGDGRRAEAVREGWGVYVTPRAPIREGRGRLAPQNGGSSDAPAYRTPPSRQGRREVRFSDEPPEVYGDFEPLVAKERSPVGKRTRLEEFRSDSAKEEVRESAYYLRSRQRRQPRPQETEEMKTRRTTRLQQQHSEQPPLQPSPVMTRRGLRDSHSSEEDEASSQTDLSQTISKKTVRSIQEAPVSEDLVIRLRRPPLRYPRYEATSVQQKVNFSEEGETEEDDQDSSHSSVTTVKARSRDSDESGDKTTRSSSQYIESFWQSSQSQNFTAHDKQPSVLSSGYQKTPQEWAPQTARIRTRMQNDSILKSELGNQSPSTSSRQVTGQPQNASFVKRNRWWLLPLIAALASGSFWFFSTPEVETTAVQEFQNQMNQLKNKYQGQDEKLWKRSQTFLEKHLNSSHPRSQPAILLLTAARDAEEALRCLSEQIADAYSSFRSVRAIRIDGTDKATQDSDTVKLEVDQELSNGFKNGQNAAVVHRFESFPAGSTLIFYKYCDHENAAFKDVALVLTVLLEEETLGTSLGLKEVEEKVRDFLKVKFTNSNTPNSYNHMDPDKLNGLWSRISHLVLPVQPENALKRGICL
Chain of Follistatin-related protein 3 (Homo sapiens) (O95633 whole entry, looked up): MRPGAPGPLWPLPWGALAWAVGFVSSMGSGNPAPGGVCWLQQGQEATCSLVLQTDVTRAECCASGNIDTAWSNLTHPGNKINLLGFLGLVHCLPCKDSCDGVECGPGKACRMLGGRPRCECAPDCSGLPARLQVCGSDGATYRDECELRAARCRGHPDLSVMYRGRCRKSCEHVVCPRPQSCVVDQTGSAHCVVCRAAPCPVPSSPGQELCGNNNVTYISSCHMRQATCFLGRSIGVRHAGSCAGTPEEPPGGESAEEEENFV
Chain of Dickkopf-related protein 1 (Homo sapiens) (O94907 whole entry, looked up): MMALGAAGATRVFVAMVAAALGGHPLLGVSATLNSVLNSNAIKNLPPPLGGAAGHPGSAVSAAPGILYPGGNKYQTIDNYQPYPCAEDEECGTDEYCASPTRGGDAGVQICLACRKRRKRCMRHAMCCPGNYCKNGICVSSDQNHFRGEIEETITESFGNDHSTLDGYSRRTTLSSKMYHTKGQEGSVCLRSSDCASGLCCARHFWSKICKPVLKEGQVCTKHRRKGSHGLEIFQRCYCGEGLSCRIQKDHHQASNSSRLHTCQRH
Chain of Left-right determination factor 2 (Homo sapiens) (O00292 whole entry, looked up): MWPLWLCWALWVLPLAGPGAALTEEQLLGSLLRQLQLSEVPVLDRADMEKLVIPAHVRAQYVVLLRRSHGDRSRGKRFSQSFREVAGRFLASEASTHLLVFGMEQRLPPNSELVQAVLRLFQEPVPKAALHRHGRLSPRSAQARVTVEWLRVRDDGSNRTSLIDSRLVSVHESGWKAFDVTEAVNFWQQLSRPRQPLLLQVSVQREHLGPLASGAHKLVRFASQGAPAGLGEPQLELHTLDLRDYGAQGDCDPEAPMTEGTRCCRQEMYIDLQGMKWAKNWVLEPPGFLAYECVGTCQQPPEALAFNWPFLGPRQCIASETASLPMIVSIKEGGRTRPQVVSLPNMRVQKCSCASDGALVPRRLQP

For the compound `CCN(CC)c1ccc(N2CC=CC34O[C@@H]5/C=C\CCC(C)OC(=O)C5[C@H]3C(=O)N(CCCCCCO)[C@@H]4C2=O)cc1` (stereo not given in full), the composite z-score is 0.586 in experiment [1]; -0.331 in experiment [2]; 0.0224 in [3]; -0.0455 in [5]; -0.624 in [6]; -0.782 in [7]. Besides, the composite z-score in experiment [8] was -0.622; in experiment [9] it was -0.471; in experiment [10], 1.04; in experiment [11] it was -0.27; in experiment [13] it was -0.694; in [14] it was -0.423. The composite z-score in experiment [15] was -0.304; in [16], -0.13; in experiment [17], -0.223; in experiment [18] it was -0.16; in experiment [19] it was 0.891; in experiment [20] it was -1.04. Besides, the z-score in experiment [4] is 0.449 (inactive); in [12] it was -0.693.

On to `COC(=O)[C@@]1(Cc2ccc(F)cc2)[C@H]2c3cc(C(=O)N(C)C)n(Cc4ccccn4)c3C[C@H]2CN1C(=O)c1ccccc1`, for which the composite z-score is 1.19 in experiment [1]; 1.37 in experiment [2]; 1.14 in experiment [3]; 0.214 in [5]; 1.08 in experiment [6]; 0.328 in experiment [7]. In addition, the composite z-score is 0.706 in experiment [8]; 0.116 in experiment [9]; 1.24 in [10]; 1.4 in [11]; 0.256 in [13]; 0.63 in [14]. Moreover, the composite z-score in experiment [15] is 0.681; in experiment [16] it was -0.195; in experiment [17] it was -0.333; in experiment [18] it was 0.535; in experiment [19], 1.11; in experiment [20], 0.0404. The results for the z-score in experiment [4] and in [12] were -2.82 (inactive) and -1.39, respectively.

Consider `C=CC[C@]1(C(=O)NCCN2CCOCC2)N=C(c2ccc(OCCCO)cc2)O[C@H]1c1ccccc1N=[N+]=[N-]`, for which the composite z-score in experiment [1] stood at 0.529; in experiment [2], 1.22; in experiment [3], 1.31; in [5], 1.08; in experiment [6], 0.287; in experiment [7], 0.327. The composite z-score stood at 1.05 in [8]; 0.283 in experiment [9]; 1.6 in experiment [10]; 1.01 in experiment [11]; 0.26 in experiment [13]; 1.34 in experiment [14]. Further, the composite z-score was -0.0083 in [15]; 0.048 in experiment [16]; -0.155 in [17]; 1.39 in experiment [18]; 1.36 in [19]; 1.3 in experiment [20]. For the same compound, the z-score is -0.448 (inactive) in experiment [4] and -0.44 in experiment [12].

As for `C=C(COC)/C(=C/C[C@H](OC(C)=O)c1ccccc1OCCO)c1cnc2ccccc2c1`, the composite z-score in experiment [1] is 0.279; in experiment [2] it was -0.0732; in experiment [3], -0.0887; in experiment [5], 1.16; in experiment [6], 0.521; in experiment [7] it was 0.486. In addition, the composite z-score was found to be 1.41 in experiment [8]; 0.743 in experiment [9]; 1.85 in experiment [10]; 1.29 in experiment [11]; 0.425 in experiment [13]; 0.177 in [14]. Further, the composite z-score is -0.173 in experiment [15]; -0.0944 in [16]; 0.0756 in experiment [17]; 0.226 in experiment [18]; -0.0998 in experiment [19]; 0.625 in [20]. Also, the z-score in experiment [4] was 0.11 (inactive); in [12], -1.57.

As for `CN1C(=O)C2C=CC(C(O)c3ccc(Br)cc3)N(Nc3ccccc3)C2C1=O` (stereo not given), the composite z-score in experiment [1] is -0.186; in [2] it was 0.528; in experiment [3] it was 1.03; in experiment [5], -0.583; in experiment [6], -1.21; in [7], -1.3. In addition, the composite z-score in experiment [8] was -1.09; in experiment [9], -1.49; in [10], 1.12; in experiment [11], -0.0441; in experiment [13], -1.43; in [14], -0.209. The composite z-score in experiment [15] was 0.394; in experiment [16] it was -0.124; in [17], -0.178; in experiment [18], 0.154; in experiment [19], 0.65; in experiment [20], -0.292. Moreover, the z-score in [4] is 1.11 (inactive); in [12], 0.15.

(Values after PubChem BioAssay.)
